The supplement of paper PMC11732987, “Enantioselective OTUD7B fragment discovery through chemoproteomics screening and high-throughput optimisation” (Communications Chemistry, 2025)

How the values were obtained:
Experiment in all cases: log2 ratio of Biotin-Ahx-Ub-VS probe labelling (fragment/DMSO); higher = less target engagement (more negative = stronger competition), active = hit call of the paper (q ≤ 0.05, log2 ratio ≤ -1)
Conditions in all cases: compound concentration: 200 uM; treatment time: 3 h
USP34 = USP34 (UniProt Q70CQ2)
Chain of USP34 (Q70CQ2 whole entry, the tested form may be a part): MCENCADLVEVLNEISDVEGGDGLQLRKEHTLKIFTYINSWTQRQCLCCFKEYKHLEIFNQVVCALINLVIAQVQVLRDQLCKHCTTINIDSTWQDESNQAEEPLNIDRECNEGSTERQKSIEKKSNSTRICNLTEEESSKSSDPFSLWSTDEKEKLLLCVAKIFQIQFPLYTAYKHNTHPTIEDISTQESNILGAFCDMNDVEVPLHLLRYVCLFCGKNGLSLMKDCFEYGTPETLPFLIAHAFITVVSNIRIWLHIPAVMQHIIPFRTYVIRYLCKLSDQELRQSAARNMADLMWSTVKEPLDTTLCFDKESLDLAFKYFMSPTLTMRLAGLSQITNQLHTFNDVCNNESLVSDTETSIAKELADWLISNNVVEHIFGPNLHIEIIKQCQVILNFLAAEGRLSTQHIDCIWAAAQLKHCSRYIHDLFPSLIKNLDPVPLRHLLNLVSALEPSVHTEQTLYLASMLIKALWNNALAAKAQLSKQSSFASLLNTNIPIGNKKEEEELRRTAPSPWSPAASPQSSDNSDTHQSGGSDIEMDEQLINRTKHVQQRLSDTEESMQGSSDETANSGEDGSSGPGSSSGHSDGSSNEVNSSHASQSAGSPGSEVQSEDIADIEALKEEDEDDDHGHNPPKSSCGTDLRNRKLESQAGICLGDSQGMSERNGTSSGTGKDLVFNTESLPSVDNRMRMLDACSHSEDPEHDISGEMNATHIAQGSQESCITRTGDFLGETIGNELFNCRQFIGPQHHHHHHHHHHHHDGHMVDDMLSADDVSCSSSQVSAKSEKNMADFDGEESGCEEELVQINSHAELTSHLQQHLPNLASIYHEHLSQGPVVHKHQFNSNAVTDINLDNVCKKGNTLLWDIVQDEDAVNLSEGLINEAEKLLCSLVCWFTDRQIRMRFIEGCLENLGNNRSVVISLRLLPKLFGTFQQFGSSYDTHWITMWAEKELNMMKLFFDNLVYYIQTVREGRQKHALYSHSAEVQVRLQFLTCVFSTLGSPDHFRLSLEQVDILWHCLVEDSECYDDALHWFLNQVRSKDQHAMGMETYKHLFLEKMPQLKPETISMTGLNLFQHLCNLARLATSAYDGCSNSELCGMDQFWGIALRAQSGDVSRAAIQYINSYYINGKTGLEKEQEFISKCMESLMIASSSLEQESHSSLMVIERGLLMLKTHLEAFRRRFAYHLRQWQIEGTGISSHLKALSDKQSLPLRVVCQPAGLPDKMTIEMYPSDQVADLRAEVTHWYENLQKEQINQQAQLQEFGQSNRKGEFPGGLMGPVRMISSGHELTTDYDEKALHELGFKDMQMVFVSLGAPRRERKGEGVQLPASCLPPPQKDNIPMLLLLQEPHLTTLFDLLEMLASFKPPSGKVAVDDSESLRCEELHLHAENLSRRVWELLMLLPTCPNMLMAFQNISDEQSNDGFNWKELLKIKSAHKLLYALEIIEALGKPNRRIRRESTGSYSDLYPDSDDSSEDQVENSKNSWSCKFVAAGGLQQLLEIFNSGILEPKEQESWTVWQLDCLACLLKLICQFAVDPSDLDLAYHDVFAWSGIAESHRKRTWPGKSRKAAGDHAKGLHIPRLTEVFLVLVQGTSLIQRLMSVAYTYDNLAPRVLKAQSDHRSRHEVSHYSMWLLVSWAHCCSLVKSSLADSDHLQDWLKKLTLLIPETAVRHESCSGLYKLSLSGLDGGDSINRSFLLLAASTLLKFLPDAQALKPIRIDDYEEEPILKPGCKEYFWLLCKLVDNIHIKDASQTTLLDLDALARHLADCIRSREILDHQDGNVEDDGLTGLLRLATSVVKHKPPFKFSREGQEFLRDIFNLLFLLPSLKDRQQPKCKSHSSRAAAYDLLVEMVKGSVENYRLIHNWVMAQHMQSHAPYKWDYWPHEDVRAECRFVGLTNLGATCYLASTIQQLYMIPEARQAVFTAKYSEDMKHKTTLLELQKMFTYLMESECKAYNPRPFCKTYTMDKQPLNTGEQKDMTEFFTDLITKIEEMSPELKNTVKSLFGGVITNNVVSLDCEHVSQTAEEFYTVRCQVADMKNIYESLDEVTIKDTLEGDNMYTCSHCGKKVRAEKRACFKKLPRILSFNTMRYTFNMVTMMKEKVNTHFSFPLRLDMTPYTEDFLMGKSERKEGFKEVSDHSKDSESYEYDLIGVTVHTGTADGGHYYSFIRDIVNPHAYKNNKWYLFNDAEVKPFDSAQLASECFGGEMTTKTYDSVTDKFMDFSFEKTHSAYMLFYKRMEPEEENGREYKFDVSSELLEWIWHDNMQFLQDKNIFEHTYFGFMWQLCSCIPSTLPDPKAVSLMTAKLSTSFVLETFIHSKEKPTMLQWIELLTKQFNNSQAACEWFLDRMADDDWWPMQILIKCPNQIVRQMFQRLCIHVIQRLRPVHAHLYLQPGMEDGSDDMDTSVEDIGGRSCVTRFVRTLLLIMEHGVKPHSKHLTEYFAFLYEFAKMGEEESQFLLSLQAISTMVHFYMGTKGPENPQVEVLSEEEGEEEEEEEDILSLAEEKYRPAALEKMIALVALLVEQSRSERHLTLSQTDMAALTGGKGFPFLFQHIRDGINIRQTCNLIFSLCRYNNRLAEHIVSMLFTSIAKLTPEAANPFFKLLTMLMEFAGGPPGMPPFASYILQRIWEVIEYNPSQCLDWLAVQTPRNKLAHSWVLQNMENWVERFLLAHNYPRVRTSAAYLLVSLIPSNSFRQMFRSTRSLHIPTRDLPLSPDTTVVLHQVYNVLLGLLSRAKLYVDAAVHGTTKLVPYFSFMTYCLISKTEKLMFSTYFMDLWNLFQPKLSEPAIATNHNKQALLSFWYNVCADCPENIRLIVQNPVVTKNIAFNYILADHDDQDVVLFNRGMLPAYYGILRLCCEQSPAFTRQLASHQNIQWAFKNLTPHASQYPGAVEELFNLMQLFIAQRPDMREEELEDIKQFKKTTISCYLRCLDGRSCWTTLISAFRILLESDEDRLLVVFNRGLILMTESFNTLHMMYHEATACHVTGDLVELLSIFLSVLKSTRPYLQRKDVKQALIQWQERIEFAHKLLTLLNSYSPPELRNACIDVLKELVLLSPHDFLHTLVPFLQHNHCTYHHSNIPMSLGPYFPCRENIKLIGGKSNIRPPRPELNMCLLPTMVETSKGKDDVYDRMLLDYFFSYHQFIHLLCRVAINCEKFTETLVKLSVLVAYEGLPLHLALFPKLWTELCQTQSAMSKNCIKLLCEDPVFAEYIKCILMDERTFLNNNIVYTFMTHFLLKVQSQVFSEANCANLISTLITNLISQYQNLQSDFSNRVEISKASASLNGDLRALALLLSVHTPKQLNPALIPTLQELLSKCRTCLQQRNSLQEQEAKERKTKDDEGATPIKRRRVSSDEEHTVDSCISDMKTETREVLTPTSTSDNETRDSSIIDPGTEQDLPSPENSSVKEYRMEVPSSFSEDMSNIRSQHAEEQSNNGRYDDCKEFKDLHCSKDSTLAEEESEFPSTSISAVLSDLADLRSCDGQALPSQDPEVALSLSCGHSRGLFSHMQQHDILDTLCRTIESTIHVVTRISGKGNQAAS
Outline: (§1)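 Each value is an average log2 ratio of fragment to vehicle, tested by unpaired t-test. The underlying Spectronaut label-free quantities were global-median-normalised, and only proteins with ≥2 unique peptides were included. Triplicate HEK293T lysate samples (495 µg) were exposed to fragment at 200 µM or vehicle for 3 h, then to Biotin-Ahx-Ub-VS at 0.5 µM final for 1 h, before NeutrAvidin enrichment of labelled DUBs, LysC and trypsin digestion, and diaPASEF LC-MS/MS.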

USP36 = target: T1, USP36 (UniProt Q9P275)
T1 sequence (whole entry): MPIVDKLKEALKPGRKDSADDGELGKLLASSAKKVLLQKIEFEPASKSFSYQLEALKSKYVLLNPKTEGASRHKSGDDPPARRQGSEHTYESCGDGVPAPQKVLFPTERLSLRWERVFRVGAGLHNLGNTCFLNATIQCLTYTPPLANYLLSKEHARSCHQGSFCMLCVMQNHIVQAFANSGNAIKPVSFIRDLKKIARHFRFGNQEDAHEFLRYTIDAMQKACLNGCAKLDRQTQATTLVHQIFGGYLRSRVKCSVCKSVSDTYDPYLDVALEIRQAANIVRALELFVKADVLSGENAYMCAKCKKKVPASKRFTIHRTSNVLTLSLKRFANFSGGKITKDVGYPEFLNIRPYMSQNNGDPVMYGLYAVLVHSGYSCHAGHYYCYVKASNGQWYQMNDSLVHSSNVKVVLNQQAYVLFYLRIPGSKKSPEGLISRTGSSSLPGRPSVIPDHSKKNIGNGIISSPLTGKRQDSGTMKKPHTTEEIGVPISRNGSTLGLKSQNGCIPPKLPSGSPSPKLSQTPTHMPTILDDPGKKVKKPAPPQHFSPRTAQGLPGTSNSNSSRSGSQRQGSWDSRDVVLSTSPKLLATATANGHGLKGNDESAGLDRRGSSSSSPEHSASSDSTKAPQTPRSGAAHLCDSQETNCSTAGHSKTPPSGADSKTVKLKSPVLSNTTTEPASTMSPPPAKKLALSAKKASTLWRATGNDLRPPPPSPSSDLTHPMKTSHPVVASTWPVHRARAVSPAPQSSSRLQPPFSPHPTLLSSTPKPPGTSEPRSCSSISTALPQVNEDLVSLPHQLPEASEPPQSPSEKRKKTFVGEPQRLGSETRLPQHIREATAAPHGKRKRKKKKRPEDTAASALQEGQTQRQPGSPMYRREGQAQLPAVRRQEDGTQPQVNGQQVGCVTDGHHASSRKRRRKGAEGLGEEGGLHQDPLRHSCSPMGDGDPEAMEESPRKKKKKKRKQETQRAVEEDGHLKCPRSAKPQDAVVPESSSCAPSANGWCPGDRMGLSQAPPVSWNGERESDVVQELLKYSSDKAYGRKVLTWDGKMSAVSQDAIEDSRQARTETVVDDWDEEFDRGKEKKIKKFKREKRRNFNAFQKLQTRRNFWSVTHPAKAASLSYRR
Outline: as §1

USP38 = target: T2, USP38 (UniProt Q8NB14)
T2 sequence (whole entry): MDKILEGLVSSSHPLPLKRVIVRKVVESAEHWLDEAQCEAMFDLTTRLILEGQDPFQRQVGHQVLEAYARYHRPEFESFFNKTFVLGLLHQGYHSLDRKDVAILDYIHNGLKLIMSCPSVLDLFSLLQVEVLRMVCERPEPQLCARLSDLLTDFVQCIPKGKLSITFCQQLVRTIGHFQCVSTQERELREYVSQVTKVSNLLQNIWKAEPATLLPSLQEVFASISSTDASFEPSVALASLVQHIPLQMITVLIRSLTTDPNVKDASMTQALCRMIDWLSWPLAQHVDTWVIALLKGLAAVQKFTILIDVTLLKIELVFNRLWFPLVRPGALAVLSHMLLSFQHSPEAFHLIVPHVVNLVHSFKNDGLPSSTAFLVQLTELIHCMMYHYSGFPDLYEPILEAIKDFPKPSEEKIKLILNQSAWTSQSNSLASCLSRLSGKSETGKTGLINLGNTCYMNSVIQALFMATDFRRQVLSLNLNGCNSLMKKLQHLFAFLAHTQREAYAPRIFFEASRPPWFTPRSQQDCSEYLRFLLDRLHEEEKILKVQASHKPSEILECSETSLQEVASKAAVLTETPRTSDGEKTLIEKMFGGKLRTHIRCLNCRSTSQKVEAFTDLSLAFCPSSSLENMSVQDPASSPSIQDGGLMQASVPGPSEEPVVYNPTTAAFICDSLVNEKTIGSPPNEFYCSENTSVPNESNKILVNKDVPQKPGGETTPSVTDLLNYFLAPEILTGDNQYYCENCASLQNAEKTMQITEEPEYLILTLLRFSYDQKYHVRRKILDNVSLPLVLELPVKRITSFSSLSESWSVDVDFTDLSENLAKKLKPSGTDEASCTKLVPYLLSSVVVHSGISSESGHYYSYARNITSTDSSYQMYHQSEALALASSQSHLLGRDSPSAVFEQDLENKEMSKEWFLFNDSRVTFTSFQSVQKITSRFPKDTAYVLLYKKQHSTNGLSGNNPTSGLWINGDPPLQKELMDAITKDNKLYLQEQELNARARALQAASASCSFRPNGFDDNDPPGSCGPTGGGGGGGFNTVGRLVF
Outline: as §1

USP39 = target: T3, USP39 (UniProt Q53GS9)
T3 sequence (whole entry): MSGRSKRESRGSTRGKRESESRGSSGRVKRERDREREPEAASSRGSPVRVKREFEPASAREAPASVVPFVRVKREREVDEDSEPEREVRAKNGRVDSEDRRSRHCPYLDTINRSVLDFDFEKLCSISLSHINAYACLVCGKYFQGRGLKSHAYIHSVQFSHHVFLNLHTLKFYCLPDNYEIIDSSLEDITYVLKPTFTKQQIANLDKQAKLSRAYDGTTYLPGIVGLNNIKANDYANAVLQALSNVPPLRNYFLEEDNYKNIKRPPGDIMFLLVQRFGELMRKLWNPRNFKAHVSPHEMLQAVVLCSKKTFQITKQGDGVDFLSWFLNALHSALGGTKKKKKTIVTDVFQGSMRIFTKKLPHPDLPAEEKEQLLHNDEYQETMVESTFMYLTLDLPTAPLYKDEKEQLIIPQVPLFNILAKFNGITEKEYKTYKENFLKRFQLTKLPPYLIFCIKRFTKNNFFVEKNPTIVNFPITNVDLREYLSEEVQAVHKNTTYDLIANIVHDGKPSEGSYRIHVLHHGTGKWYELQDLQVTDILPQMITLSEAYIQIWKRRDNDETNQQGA
Outline: as §1

USP4 = target: T4, USP4 (UniProt Q13107)
T4 sequence (whole entry): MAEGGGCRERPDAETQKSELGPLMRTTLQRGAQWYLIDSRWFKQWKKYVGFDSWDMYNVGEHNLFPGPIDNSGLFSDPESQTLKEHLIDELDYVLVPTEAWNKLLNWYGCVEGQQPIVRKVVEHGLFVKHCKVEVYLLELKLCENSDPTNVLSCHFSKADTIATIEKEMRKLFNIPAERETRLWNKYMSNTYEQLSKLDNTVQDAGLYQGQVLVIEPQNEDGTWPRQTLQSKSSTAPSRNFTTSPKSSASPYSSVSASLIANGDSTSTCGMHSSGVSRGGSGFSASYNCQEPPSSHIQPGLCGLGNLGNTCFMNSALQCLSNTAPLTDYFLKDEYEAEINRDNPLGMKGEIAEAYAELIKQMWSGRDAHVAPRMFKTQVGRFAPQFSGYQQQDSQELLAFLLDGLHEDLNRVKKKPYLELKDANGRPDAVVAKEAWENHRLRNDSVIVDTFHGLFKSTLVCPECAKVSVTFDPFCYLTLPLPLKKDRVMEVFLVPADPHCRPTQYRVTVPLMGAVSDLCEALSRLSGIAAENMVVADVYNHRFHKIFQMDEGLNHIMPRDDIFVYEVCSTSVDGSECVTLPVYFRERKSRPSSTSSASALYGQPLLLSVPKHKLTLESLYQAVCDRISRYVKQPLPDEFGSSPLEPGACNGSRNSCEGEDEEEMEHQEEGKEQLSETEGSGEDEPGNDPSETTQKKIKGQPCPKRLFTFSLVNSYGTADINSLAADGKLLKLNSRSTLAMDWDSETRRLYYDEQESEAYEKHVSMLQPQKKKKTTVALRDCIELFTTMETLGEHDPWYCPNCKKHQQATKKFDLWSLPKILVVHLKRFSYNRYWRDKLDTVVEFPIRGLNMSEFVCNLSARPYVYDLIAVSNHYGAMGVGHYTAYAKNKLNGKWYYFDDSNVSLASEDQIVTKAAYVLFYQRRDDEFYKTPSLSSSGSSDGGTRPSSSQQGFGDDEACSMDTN
Outline: as §1

Measured: log2 ratio of Biotin-Ahx-Ub-VS probe labelling

O=C(CCl)Nc1cccc(NC(=O)c2ccccc2)c1
inactive: USP34 0.0355 | USP36 -0.11 | USP38 0.15 | USP39 0.0551 | USP4 0.199
